Test results: PubChem BioAssay (EPA / NIEHS)
Where “and” joins values, the source holds several entries; their conditions need not be identical. Equal values may be shown once. Where a structure was tested more than once in an assay, its records may differ in their call. Calls of active or inactive are those of the source. Rule for the calls: active = hit-call score of the fitted dose curve at least 0.9, where 1 is the maximum; inactive = score below 0.9.

The compounds below were run on Bcl-2 (BAX) gene, BAX (gene 581) (assay: LTEA_HepaRG_BAX: Life Technologies and Expression Analysis (LTEA) Assay for Bcl-2 (BAX) gene using HepaRG (AID 2283470)). Settings: mRNA level, 48 h; actives raise or lower the signal.
Experimental: LTEA_HepaRG is a cell based, multiplexed-readout assay that uses HepaRG, a human liver cell line, with measurements taken at 48 hours after chemical dosing on a 96-well plate.LTEA_HepaRG_BAX is one of 102 assay component(s) measured in the LTEA HepaRG cell culture assay. It is a marker of Cell proliferation, survival, death.Data from the assay component LTEA_HepaRG_BAX was analyzed into 1 endpoint. This assay endpoint, LTEA_HepaRG_BAX, was analyzed with bidirectional fitting relative to DMSO as the negative control and baseline of activity. Using a type of inducible reporter, measures of mRNA induction for gain or loss-of-signal activity can be used to understand regulation of transcription factor activity. To generalize the intended target to other relatable targets, this assay endpoint is annotated to the cell cycle intended target family, where the subfamily is Cell proliferation, survival, death.
A total of 1060 chemcials from the ToxCast library were tested in eight-point concentration-response experiments. Cell culture and cytotoxicity assays were conducted at Thermo Fisher Scientific's Custom Services facility (Madison, WI). A single lot of human HepaRG cells (Thermo Fisher Scientific, Frederick, MD) was used for the cell culture experiments. 96-well format collagen type I coated plates of human HepaRG cells were prepared using established methods. Briefly, cryopreserved HepaRG cells were thawed, plated at a density of approximately 100,000 cells/well in HepaRG Thaw, Plate, and General Purpose media (HPRG770, Thermo Fisher Scientific), and incubated for 48 hours. 0.5% DMSO was selected as vehicle control to balance the requisite need of DMSO in HepaRG cultures to maintain differentiation (for example, baseline metabolism, proportions of hepatocytes vs. cholangiocytes), while enabling further hepatic receptor pathway activation (for example, PXR and CAR) in response to chemical exposure. 48 hours after plating, the culture medium was replaced with HepaRG Serum-Free Incudtion Media. Cells were exposed to each test chemical in duplicate and maintained in CO2 incubators for another 48 hours. Chemical plates were thawed to room temperature and 200x concentrations of treatment groups were prepared. 8-point conentration-reponse curves were made with the highest exposure at 100 uM, followed by half-log dilutions, all in 0.5% DMSO. Each test plate contained variouse controls, induction positive controls (1mM phenobarbital), cytotoxicity positive controls ([…] aflatoxin B1), vehicle controls (0.5% DMSO), and total lysis controls (0.5% DMSO). Cell morphology images were taken using an Essen IncuCyte FLR automated microscope, with six 96-well plates imaged in about 24 minutes. Images were captured and exported and JPEG files. Spent culture media was transfered to black-well plates for the LDH assay, and remaining media was sorted at -80 C for later use. Cells were treated with RLT buffer and frozen until shipped for gene expression analysis. Total RNA was isolated from the cell suspension in 75 uL of Buffer RLT (Qiagen, Germantown, MD 20874) by Quintiles/Expression Analysis (Durham, NC) using a custom isolation procedure. Total RNA from each plate well was transferred to a preamplification plate. Fluidigm's 96.96 Dynamic ArrayTM (Fluidigm, Amsterdam, the Netherlands) technology was used for gene expression analyses by quantitative reverse transcription polymerase chain reaction (qRT-PCR, performed by Quintiles/Expression Analysis, Durham, NC)89. Standard TaqManTM Assays (Applied Biosystems/ThermoFisher Scientific, Foster City, CA) were used to assess the expression of 93 genes selected based on their selectivity and sensitivity to important hepatic receptors known to be modulated by environmental chemicals; importance in human hepatocyte functionality; and hepatotoxicity. […]
`O=C(O)C1(C(=O)Nc2ccc(Cl)cc2Cl)CC1` was tested, and the outcome was “inactive”. With `CC(C)CCCCCCc1ccc(O)cc1` the outcome was “inactive”. `CCCCC(CC)COC(=O)c1ccccc1C(=O)O` (stereo not given) was tested, and the outcome was “inactive”. `CCC(C)OC(=O)N1CCCCC1CCO` (stereo not given) was tested, and the outcome was “inactive”. `C[C@]12CC[C@@H]3c4ccc(O)cc4C[C@@H](CCCCCCCCCS(=O)CCCC(F)(F)C(F)(F)F)[C@H]3[C@@H]1CC[C@@H]2O` (stereo not given in full) was tested, and the outcome was “inactive”. For `CCCCOC(=O)C(C)Oc1ccc(Oc2ccc(C(F)(F)F)cn2)cc1` (stereo not given), the outcome was “inactive”. With `N#CSCSc1nc2ccccc2s1` the outcome was “inactive”. `CCCCOCCOCCOCc1cc2c(cc1CCC)OCO2` was tested, and the outcome was “inactive”. With `COC(=O)CSc1cc(N=c2sc(=O)n3n2CCCC3)c(F)cc1Cl` the outcome was “inactive”. In the case of `COC(=O)c1ccc(I)cc1S(=O)(=O)NC(=O)Nc1nc(C)nc(OC)n1`, the outcome is reported as “inactive”. `COC(=O)c1ccccc1C(=O)O` was tested, and the outcome was “inactive”. For `CCCCCOC(=O)COc1cc(N2C(=O)C3=C(CCCC3)C2=O)c(F)cc1Cl`, the outcome was “inactive”. With `N[C@@H](Cc1cc(I)c(Oc2ccc(O)c(I)c2)c(I)c1)C(=O)O` the outcome was “inactive”. For `CCCCOC(=O)[C@@H](C)Oc1ccc(Oc2ccc(C(F)(F)F)cn2)cc1`, the outcome was “inactive”. In the case of `O=C(c1ccccc1)C1CCCCC1`, the outcome is reported as “inactive”. With `S=C(S)NCCNC(=S)S.[Mn+2].[S-]C([S-])=NCCN=C([S-])[S-].[Zn+2]` the AC50 was 2.35 µM (active) and 1.62 µM (active) and the outcome was “inactive”. For `Oc1ccc(C(c2ccc(O)cc2)C(Cl)(Cl)Cl)cc1`, the outcome was “inactive”. For `CCCCC(CC)CN1C(=O)C2C3C=CC(C3)C2C1=O` (stereo not given), the outcome was “inactive”. For `c1ccc(Nc2ccccc2)cc1`, the outcome was “inactive”. In the case of `CN(C)C(=O)Nc1ccc(Cl)c(Cl)c1`, the outcome is reported as “inactive”. With `CCCN(CCC)C(=O)SCC` the outcome was “inactive”. With `CC(C)(C)[C@@H](O)[C@@H](Cc1ccc(Cl)cc1)n1cncn1` the outcome was “inactive”. In the case of `CC(=O)[C@H]1CC[C@H]2[C@@H]3CCC4=CC(=O)CC[C@]4(C)[C@H]3CC[C@]12C`, the AC50 is reported as 27 µM (active). For `C[C@]12C[C@H](O)[C@H]3[C@@H](CCC4=CC(=O)CC[C@@]43C)[C@@H]1CC[C@@H]2C(=O)CO`, the outcome was “inactive”. With `c1ccc2[nH]c(-c3cscn3)nc2c1` the outcome was “inactive”. In the case of `CC(C)(c1ccc(O)cc1)c1ccc(O)cc1`, the outcome is reported as “inactive”. In the case of `CCSC(=O)N(CC(C)C)CC(C)C`, the outcome is reported as “inactive”. With `CCN(CC)C(=O)c1cccc(C)c1` the outcome was “inactive”. In the case of `CCCCCCC(C)OC(=O)COc1nc(F)c(Cl)c(N)c1Cl` (stereo not given), the outcome is reported as “inactive”. In the case of `CCOC(=O)C(C)Oc1ccc(Oc2nc3ccc(Cl)cc3o2)cc1` (stereo not given), the outcome is reported as “inactive”. For `CSC(=O)c1cccc2nnsc12`, the outcome was “inactive”. In the case of `S=C([S-])NCCNC(=S)[S-].[Mn+2]`, the outcome is reported as “inactive”. In the case of `C=CCOC(Cn1ccnc1)c1ccc(Cl)cc1Cl` (stereo not given), the AC50 is reported as 33.9 µM (active). `CC1(C)C(C=C(Cl)Cl)C1C(=O)OCc1cccc(Oc2ccccc2)c1` (stereo not given) was tested, and the outcome was “inactive”. `CCOC(=O)NCCOc1ccc(Oc2ccccc2)cc1` was tested, and the outcome was “inactive”. With `CCNc1nc(N)nc(Cl)n1` the outcome was “inactive”. `OB(O)O` was tested, and the outcome was “inactive”. In the case of `O=C(c1ccc(O)cc1O)c1ccc(O)cc1O`, the outcome is reported as “inactive”. For `Cc1nn(C)c(Oc2ccccc2)c1C=NOCc1ccc(C(=O)OC(C)(C)C)cc1`, the AC50 was 22.2 µM (active).
